Measured values reported in ChEMBL document CHEMBL1961873, “Compounds: GSK PKIS; Assays: Nanosyn kinase panel” (2012).

Tests used:
[1] = target: T1, 3-phosphoinositide-dependent protein kinase 1 (Homo sapiens) (UniProt O15530); details: at 0.1 µM;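 further: values are mean inhibition of PDK1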
T1 sequence (whole entry): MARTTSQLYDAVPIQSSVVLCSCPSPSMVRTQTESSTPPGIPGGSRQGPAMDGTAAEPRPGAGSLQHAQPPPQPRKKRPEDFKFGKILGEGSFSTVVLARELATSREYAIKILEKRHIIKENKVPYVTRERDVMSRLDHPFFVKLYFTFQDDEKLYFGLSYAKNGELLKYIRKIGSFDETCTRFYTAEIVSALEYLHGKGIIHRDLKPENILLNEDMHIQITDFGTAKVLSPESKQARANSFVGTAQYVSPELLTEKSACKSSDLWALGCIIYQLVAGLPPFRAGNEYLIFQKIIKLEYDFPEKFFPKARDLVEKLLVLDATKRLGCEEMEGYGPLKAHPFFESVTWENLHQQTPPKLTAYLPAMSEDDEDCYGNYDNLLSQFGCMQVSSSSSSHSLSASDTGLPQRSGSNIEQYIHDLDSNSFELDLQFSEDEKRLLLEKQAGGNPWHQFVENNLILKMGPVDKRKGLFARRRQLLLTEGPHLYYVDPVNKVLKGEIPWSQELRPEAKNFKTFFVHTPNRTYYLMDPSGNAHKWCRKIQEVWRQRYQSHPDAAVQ

[2] = target: cAMP-dependent protein kinase catalytic subunit alpha (Homo sapiens) (UniProt P17612); details: at 0.1 µM
[3] = target: cAMP-dependent protein kinase catalytic subunit alpha (Homo sapiens) (UniProt P17612); details: at 1 µM
[4] = target: Protein kinase C alpha type (Homo sapiens) (UniProt P17252); details: at 0.1 µM
[5] = target: Protein kinase C alpha type (Homo sapiens) (UniProt P17252); details: at 1 µM
[6] = target: Protein kinase C beta type (Homo sapiens) (UniProt P05771); details: at 0.1 µM
Chain of Protein kinase C beta type (Homo sapiens) (P05771 2-671 limits assumed): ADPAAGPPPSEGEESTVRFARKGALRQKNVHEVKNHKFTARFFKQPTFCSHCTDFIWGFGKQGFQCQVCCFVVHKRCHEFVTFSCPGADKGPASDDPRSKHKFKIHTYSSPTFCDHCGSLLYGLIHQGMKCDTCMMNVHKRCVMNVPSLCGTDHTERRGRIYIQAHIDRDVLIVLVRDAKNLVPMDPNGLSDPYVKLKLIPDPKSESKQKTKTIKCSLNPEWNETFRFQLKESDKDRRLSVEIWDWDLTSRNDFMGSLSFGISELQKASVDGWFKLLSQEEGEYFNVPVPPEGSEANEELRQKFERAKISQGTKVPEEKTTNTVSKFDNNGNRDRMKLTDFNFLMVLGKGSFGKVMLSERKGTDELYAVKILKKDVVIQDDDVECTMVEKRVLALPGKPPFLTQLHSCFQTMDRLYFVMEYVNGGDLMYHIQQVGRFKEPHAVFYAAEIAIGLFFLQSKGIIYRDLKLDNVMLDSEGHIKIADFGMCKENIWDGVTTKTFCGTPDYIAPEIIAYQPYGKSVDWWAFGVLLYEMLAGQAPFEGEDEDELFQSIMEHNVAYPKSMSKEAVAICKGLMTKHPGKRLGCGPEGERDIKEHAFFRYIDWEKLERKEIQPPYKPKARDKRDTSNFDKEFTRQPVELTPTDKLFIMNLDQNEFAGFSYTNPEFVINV

[7] = target: Protein kinase C beta type (Homo sapiens) (UniProt P05771); details: at 1 µM
[8] = target: Protein kinase C eta type (Homo sapiens) (UniProt P24723); details: at 0.1 µM
Chain of Protein kinase C eta type (Homo sapiens) (P24723 whole entry): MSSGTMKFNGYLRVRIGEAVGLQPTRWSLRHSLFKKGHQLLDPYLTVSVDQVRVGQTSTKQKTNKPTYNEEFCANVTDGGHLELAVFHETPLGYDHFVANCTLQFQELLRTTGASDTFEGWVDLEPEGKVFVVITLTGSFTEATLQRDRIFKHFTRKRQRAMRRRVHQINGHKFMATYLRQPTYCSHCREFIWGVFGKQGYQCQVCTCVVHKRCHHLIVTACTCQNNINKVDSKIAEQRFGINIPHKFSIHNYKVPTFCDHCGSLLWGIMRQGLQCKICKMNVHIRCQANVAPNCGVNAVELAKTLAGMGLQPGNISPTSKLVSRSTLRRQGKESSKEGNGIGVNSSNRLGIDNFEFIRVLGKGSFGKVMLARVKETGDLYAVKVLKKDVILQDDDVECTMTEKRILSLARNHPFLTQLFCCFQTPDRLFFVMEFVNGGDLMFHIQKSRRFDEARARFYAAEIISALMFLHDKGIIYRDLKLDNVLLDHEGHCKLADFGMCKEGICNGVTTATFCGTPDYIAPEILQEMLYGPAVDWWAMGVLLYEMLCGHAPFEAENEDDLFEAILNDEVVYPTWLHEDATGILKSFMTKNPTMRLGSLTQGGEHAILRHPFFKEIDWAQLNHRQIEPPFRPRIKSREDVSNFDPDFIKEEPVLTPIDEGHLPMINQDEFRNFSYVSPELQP

[9] = target: Protein kinase C eta type (Homo sapiens) (UniProt P24723); details: at 1 µM
[10] = target: Protein kinase C gamma type (Homo sapiens) (UniProt P05129); details: at 0.1 µM
[11] = target: Protein kinase C gamma type (Homo sapiens) (UniProt P05129); details: at 1 µM
[12] = target: T2, Protein kinase C iota type (Homo sapiens) (UniProt P41743); details: at 0.1 µM
T2 sequence (whole entry): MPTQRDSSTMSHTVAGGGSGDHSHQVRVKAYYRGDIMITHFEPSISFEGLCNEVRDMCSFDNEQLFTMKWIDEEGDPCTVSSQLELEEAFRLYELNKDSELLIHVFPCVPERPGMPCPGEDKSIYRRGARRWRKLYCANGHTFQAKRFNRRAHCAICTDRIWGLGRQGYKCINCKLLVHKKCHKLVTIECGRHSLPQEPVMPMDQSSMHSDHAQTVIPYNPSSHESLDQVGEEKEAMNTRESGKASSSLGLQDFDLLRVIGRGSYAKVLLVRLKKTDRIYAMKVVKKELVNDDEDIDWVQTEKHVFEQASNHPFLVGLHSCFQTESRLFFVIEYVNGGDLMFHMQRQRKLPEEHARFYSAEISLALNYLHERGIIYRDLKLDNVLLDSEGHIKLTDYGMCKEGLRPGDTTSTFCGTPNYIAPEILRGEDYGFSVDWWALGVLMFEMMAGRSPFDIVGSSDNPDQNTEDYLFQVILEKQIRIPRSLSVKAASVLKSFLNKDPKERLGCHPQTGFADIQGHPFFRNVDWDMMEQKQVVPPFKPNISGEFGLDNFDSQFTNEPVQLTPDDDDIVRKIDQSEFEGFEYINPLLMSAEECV

[13] = target: T2, Protein kinase C iota type (Homo sapiens); details: at 1 µM
[14] = target: Protein kinase C theta type (Homo sapiens) (UniProt Q04759); details: at 0.1 µM
Chain of Protein kinase C theta type (Homo sapiens) (Q04759 whole entry, looked up): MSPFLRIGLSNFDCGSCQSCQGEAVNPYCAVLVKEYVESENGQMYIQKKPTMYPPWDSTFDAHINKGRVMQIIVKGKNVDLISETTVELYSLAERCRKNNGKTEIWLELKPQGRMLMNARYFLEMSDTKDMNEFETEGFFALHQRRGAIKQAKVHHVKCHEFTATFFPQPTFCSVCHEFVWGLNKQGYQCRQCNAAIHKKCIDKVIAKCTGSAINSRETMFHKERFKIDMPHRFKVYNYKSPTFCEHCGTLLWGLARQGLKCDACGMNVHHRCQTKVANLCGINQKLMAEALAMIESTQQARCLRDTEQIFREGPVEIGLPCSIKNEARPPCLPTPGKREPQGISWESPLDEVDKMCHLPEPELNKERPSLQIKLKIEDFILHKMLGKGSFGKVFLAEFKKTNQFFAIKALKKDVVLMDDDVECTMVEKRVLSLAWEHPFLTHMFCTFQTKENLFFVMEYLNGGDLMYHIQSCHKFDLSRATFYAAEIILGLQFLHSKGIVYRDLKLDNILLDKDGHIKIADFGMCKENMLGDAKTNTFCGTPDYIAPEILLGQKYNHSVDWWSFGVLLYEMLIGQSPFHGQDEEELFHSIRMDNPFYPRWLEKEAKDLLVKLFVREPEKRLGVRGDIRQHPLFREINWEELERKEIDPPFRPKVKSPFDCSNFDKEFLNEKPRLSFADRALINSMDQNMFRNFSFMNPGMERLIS

[15] = target: Protein kinase C theta type (Homo sapiens) (UniProt Q04759); details: at 1 µM
[16] = target: Protein kinase C beta type (Homo sapiens) (UniProt P05771); details: at 0.1 µM; remark: listed apart in the source
[17] = target: Protein kinase C beta type (Homo sapiens) (UniProt P05771); details: at 1 µM; remark: listed apart in the source
[18] = target: T3, Serine/threonine-protein kinase D1 (Homo sapiens) (UniProt Q15139); details: at 0.1 µM
T3 sequence (whole entry): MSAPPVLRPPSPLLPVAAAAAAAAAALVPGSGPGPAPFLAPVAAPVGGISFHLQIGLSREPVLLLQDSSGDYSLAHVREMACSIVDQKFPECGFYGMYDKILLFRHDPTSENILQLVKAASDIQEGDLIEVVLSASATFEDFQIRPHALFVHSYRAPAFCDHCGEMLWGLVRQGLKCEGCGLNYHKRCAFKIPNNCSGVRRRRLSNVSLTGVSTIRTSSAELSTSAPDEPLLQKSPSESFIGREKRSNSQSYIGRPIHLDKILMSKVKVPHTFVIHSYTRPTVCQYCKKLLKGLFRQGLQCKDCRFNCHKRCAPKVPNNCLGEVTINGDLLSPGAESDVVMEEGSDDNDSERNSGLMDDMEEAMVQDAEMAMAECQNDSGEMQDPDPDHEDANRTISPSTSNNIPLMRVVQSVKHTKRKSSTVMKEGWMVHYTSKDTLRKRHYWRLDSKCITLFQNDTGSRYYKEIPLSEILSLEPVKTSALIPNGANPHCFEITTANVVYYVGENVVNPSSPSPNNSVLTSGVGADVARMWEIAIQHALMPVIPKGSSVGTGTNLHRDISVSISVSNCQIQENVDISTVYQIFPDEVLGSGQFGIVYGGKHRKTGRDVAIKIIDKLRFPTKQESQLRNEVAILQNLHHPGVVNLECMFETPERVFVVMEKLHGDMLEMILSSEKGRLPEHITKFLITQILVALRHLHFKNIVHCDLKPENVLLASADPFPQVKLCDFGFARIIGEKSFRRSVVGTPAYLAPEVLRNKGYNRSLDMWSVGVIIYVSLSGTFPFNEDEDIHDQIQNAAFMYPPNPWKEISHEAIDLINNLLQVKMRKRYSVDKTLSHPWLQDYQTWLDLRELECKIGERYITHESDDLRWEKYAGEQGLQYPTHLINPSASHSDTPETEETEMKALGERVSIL

[19] = target: T3, Serine/threonine-protein kinase D1 (Homo sapiens); details: at 1 µM
[20] = target: T4, Serine/threonine-protein kinase D2 (Homo sapiens) (UniProt Q9BZL6); details: at 0.1 µM;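 further: reported percent inhibition values are means, part of the GSK PKIS kinase panel screen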
T4 sequence (whole entry): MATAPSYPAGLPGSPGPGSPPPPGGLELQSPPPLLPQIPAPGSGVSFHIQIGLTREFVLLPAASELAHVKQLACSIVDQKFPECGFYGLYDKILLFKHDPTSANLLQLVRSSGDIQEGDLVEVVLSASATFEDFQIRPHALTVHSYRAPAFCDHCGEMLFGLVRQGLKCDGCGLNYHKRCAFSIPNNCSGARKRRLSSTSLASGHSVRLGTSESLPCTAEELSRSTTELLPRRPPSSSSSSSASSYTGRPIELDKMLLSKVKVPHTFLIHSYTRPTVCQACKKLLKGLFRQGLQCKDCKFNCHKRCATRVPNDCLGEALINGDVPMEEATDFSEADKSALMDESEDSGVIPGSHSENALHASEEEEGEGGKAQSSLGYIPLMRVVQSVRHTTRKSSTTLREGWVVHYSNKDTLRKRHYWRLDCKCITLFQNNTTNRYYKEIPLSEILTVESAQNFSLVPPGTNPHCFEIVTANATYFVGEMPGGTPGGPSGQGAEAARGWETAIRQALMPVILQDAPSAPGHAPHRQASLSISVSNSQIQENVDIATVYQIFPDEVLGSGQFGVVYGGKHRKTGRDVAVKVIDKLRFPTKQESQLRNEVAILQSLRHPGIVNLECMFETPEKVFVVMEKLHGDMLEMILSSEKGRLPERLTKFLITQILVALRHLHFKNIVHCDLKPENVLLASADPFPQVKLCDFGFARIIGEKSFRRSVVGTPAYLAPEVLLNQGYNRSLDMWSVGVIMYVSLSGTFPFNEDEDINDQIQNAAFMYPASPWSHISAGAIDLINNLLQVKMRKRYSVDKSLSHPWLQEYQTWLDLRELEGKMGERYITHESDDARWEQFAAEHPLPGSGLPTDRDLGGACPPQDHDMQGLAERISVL

Row | SMILES | inhibition [1] [%] | inhibition [2] [%] | inhibition [3] [%] | inhibition [4] [%] | inhibition [5] [%] | inhibition [6] [%] | inhibition [7] [%] | inhibition [8] [%] | inhibition [9] [%] | inhibition [10] [%] | inhibition [11] [%] | inhibition [12] [%] | inhibition [13] [%] | inhibition [14] [%] | inhibition [15] [%] | inhibition [16] [%] | inhibition [17] [%] | inhibition [18] [%] | inhibition [19] [%] | inhibition [20] [%]
1 | COc1ccc(-c2coc3ncnc(N)c23)cc1 | 0.68 | 1.5 | 1.74 | 0.29 | 1.92 | -0.46 | -0.25 | 3.06 | 2.62 | 0.83 | 3.98 | 1.44 | 3.36 | 1.7 | 1.28 | 1.62 | 2.4 | 4.27 | 6.99 | 4.87
2 | O=C1NC(=O)C(c2ccccc2Cl)=C1Nc1cccc(O)c1 | 0.81 | 1.52 | 2.92 | 0.83 | 3.41 | 0.31 | 5.5 | 2.05 | 5.24 | -3.81 | 1.06 | 1.73 | 3.13 | 1.38 | 3.85 | 2.15 | 14.5 | 2.34 | 4.55 | 1.91
3 | Cc1cccc(-c2n[nH]cc2-c2ccc3ncccc3n2)n1 | 1.02 | 1.12 | 1.28 | 0.19 | -0.46 | 0.17 | 0.39 | -0.08 | 2.61 | -0.61 | 0.55 | 0.4 | -1.7 | 0.33 | -0.49 | 0.52 | 0.49 | 2.77 | 32.8 | 5.63
4 | O=C1NC(=O)C(c2ccc(Cl)cc2)=C1Nc1ccc(Cl)c(C(=O)O)c1 | 0.12 | -1.8 | -1.57 | -0.02 | -0.11 | -1.13 | -0.89 | -3.26 | -3.28 | 0.52 | 1.73 | 0.12 | 3.71 | -0.99 | -0.44 | -0.73 | 3.47 | -1.33 | 0.04 | -1.08
